For some assays here: Results with a measured potency or affinity are listed apart.
Columns and labels:
Parameters in all cases: scale not given: direction of the effect not stated beside the values
[1] = target: Protein translocase subunit SecA (Escherichia coli (strain K12)) (UniProt P10408); assay: Assay to Identify E. coli SecA ATPase Inhibitors; format: functional; conditions: 30 µM
[2] = target: T1, Ubiquitin-activating enzyme e1, putative (Leishmania donovani (strain BPK282A1)) (UniProt E9BSI1); assay: Leishmania donovani Ubiquitin Activating Enzyme (LdE1); format: functional; conditions: 30 µM
T1 sequence (whole entry): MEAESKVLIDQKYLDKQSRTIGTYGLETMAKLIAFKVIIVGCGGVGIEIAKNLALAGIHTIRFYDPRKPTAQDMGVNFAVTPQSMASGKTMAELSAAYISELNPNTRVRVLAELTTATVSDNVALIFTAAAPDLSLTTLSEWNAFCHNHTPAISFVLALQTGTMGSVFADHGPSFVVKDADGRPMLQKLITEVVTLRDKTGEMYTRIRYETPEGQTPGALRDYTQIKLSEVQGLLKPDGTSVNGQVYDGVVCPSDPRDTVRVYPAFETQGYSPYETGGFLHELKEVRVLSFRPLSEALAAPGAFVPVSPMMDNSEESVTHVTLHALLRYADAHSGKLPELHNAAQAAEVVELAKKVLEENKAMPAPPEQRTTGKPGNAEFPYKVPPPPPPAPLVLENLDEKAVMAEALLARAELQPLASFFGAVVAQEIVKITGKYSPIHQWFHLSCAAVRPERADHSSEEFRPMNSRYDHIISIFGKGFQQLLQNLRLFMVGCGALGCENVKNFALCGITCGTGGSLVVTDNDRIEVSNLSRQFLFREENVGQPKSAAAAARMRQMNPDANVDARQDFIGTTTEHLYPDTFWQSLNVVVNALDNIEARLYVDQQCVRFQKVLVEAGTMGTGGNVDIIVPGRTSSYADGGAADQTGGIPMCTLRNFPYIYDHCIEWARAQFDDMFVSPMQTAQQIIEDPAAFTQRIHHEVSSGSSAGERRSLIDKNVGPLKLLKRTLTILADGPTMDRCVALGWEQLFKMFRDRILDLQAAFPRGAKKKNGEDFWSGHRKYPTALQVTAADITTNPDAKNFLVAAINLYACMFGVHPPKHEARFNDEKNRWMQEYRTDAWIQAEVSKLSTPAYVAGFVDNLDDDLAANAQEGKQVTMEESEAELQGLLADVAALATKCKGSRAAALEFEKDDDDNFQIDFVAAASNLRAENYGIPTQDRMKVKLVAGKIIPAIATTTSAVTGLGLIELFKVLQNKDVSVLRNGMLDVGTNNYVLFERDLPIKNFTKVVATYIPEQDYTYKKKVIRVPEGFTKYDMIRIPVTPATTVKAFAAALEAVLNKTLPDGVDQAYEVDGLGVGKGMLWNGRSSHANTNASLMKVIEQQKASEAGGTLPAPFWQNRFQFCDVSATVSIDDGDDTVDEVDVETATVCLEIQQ

[3] = target: AMP-activated protein kinase, AMPK (Homo sapiens) (UniProt P54646+O43741+P54619+Q9UGJ0+Q9Y478+Q13131+Q9UGI9); assay: AMP-dependent Kinase enzyme assay. An in vitro enzyme assay that detects ADP turnover that is directly proportional to AMPK activity. This uses naive AMPK that is activated during the assay with MK-8722; format: functional; conditions: 30 µM
[4] = target: Sialic acid-binding Ig-like lectin 9 (Homo sapiens) (UniProt Q9Y336); assay: Hs-Siglec9 ALPHAscreen SOP 20170721; conditions: 10 µM
Trypanosoma cruzi = assay: Trypanosoma cruzi phosphomannomutase and mannose-1-phosphate guanylyltransferase assay; format: functional; conditions: 10 µM
[5] = target: T2, Arginase-2, mitochondrial (Homo sapiens) (UniProt P78540); assay: in vitro enzyme assay to detect the production of urea directly proportional to the activity of Arginase II; format: functional; conditions: 33.3 µM; further: in the data most compounds retested in dose-response had high values
T2 sequence (whole entry): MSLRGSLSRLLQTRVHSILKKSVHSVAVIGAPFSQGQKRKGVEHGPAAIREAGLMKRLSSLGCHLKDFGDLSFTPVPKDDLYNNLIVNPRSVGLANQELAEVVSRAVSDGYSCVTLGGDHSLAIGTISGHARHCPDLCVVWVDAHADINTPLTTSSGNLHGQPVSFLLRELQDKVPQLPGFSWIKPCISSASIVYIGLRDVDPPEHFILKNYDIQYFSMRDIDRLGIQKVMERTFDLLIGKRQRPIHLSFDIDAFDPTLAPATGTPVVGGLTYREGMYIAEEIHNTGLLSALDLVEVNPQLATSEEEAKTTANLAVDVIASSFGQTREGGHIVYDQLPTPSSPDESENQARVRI

[6] = target: T3, Proteasome subunit beta (Trypanosoma cruzi) (UniProt O96673); assay: Trypanosoma cruzi proteasome chymotrypsin-like activity (TcProtChymo) assay.; further: in the data most compounds retested in dose-response had high values; format: functional; conditions: 9.37 µM
T3 sequence (whole entry): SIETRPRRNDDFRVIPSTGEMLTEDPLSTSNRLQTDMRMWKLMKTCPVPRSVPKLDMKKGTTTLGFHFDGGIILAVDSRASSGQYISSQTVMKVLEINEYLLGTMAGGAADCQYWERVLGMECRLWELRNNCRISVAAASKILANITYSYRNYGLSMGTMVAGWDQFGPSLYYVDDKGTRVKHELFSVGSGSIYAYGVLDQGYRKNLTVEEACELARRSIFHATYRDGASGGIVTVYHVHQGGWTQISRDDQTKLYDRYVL

Homo sapiens = species on record: Homo sapiens; assay: To identify inhibition of the IFN signalling (Jak-Stat) pathway via expression of an eGFP reporter gene under the control of an IFN-stimulated response element (ISRE) containing MxA promoter.; format: functional; conditions: 30 µM
[7] = target: T4, Tyrosyl-tRNA synthetase, putative (Trypanosoma cruzi (strain CL Brener)) (UniProt Q4DSP6); assay: Trypanosoma cruzi tyrosyl tRNA synthetase (TcYRS) _High Tyrosine SOP; format: functional; conditions: 30 µM; further: in the data most compounds retested in dose-response had high values
T4 sequence (whole entry): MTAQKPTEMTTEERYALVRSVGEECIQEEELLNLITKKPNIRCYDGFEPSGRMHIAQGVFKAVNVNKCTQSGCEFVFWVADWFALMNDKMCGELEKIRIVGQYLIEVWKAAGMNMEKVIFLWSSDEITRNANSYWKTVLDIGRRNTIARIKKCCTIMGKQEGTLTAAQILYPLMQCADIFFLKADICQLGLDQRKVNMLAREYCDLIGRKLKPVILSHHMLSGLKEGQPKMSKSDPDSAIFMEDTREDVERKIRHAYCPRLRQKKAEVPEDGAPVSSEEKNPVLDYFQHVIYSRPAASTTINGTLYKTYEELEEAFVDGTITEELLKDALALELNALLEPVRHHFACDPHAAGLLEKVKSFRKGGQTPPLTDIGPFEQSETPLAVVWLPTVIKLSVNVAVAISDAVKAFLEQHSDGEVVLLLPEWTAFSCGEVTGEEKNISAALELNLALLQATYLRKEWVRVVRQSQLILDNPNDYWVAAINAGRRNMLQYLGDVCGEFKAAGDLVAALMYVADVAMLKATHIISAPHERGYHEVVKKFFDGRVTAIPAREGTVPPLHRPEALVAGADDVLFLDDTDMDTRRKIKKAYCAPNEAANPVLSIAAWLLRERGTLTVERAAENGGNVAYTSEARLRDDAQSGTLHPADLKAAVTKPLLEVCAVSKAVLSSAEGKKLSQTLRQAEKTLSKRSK

[8] = target: T4, Tyrosyl-tRNA synthetase, putative (Trypanosoma cruzi (strain CL Brener)); assay: Trypanosoma cruzi tyrosyl tRNA synthetase (TcYRS) SOP; format: functional; conditions: 30 µM
[9] = target: Chromo domain-containing protein 1 (Saccharomyces cerevisiae (strain ATCC 204508 / S288c) (Baker's yeast)) (UniProt P32657); assay: ScCHD-1 Enzyme Inhibition Assay; format: functional; conditions: 30 µM; further: in the data most compounds retested in dose-response had high values
Chromo domain-containing protein 1 (Saccharomyces cerevisiae (strain ATCC 204508 / S288c) (Baker's yeast)), sequence (P32657 whole entry, the tested form may be a part): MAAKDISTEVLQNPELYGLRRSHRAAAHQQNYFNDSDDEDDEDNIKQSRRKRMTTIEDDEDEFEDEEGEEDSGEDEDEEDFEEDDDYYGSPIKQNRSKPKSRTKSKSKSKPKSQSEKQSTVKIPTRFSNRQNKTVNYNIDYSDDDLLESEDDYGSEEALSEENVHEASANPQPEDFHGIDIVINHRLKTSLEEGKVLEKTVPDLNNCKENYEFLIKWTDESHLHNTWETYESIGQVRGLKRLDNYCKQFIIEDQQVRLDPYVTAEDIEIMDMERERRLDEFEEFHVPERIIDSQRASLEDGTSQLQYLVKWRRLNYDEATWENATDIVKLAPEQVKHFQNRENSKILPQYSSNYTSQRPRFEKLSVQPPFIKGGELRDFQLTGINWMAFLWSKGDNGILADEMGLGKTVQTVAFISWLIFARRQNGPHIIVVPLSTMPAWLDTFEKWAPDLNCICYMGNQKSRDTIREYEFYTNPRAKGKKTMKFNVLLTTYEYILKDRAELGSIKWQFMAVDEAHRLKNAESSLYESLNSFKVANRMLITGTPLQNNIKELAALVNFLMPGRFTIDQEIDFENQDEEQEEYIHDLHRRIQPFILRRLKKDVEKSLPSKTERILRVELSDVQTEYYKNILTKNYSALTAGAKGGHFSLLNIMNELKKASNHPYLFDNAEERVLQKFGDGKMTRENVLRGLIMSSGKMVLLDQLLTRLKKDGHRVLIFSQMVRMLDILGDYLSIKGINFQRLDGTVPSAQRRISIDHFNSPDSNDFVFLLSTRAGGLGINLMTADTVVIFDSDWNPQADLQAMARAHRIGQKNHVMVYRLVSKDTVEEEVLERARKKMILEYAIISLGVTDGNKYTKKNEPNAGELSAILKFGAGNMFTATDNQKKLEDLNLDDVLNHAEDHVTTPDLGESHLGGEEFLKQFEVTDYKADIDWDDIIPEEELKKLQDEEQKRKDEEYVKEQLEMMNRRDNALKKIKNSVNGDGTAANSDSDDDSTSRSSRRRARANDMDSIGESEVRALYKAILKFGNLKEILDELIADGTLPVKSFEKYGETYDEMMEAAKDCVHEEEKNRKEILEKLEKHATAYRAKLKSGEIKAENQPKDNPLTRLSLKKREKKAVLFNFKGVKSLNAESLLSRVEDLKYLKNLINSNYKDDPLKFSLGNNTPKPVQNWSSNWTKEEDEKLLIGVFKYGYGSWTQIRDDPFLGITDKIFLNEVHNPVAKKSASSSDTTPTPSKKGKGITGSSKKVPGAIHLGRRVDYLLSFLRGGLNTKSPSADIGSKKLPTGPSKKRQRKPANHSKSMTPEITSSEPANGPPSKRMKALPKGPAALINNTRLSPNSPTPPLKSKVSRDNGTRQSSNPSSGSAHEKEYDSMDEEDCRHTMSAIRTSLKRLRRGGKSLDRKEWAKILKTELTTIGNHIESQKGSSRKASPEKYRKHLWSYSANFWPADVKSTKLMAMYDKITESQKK

Sialic acid-binding Ig-like lectin 9 (Homo sapiens), sequence (Q9Y336 whole entry): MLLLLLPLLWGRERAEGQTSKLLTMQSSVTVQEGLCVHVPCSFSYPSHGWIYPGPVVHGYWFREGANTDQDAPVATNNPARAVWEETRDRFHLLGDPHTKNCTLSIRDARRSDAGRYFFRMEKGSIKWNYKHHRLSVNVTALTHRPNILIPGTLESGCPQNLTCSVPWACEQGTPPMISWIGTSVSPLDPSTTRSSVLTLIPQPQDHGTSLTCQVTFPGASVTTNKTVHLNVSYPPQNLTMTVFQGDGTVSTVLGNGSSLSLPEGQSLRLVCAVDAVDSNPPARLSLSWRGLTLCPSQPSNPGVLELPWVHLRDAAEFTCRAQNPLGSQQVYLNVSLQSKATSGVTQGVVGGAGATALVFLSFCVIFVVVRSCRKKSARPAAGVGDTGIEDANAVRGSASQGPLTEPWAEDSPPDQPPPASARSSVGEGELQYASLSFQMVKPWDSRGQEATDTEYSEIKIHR
Protein translocase subunit SecA (Escherichia coli (strain K12)), sequence (P10408 whole entry): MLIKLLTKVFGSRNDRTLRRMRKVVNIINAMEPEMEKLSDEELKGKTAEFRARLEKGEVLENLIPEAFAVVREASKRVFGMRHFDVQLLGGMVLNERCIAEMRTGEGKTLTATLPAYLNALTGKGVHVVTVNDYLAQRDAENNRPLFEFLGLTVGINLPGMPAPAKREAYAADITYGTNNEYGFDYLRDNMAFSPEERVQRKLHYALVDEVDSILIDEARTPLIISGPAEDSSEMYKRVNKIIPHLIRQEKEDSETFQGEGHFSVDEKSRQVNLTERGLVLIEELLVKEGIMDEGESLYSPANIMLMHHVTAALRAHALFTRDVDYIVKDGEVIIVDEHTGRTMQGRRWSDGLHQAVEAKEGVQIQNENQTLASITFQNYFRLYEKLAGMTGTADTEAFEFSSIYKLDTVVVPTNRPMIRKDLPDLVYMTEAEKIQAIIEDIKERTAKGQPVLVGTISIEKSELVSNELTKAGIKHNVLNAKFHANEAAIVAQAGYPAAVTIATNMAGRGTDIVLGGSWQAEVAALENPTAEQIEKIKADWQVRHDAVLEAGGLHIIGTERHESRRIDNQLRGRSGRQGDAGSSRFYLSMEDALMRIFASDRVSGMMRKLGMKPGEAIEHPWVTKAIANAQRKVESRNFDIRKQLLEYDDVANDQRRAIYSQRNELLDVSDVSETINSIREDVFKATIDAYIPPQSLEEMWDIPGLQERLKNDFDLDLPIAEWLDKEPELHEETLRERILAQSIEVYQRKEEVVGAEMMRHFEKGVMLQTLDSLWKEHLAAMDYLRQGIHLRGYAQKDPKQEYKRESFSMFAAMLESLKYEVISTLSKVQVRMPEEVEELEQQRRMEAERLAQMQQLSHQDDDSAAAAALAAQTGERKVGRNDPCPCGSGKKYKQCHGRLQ

Row | SMILES | Percent Effect [1] | Percent Effect [2] | Percent Effect [3] | Percent Effect [4] | Percent Effect (Trypanosoma cruzi) | Percent Effect [5] | Percent Effect [6] | Percent Effect (Homo sapiens) | Percent Effect [7] | Percent Effect [8] | Percent Effect [9]
1 | CC(C)CC1SCC(=O)Nc2c1cnn2C(C)C (configuration not stated) | -3.15% | 22.7% | 1.11% | 2.31% | 4.71% | -4.05% | 16.3% | 5.92% | 7.41% | 20.5% | -5.98%
2 | CCC1=N[C@@]2(CC[C@@H]3CN(Cc4ccc(Cl)cc4)C[C@@H]32)C(=O)N1 | -2.1% | 2.7% | 2.16% | -3.03% | -7.72% | -0.955% | 20.3% | 3.29% | 2.16% | 2.56% | 0.0576%
3 | Cc1cnn(CC2CCCN2C(=O)CCc2ccsc2)c1 (configuration not stated) | -4.66% | 7.79% | 3.01% | 4.3% | 3.82% | 2.32% | 0.242% | 15.8% | 1.91% | 7.06% | -15.5%
4 | O=C(Cn1ccc2ccccc21)NCc1ccc(C(=O)O)cc1 | -5.35% | 2.63% | 10.1% | 1.77% | -1.85% | 0% | 15.8% | -18.3% | -1.06% | 10.4% | -0.974%
5 | COc1ccc(CN(C)C(=O)CCc2c(C)nc(C)[nH]c2=O)cc1OC | -2.11% | 6.94% | -3.92% | 5.86% | 5.15% | 0% | 20.2% | -1.63% | 7.37% | 12.8% | -3.31%
6 | CCC(CC)c1cc(CNC(=O)N2CCOC(C)C2)on1 (configuration not stated) | -3.56% | -2.7% | -0.766% | -6.02% | -1.86% | 2.23% | -2.66% | 3.72% | 3.23% | 1.24% | 0.0369%
7 | Cc1ccc(N2CCC3(CC2)CC(OCC(=O)N(C)C)CO3)nn1 (configuration not stated) | -2.67% | 5.41% | 1.03% | -1.72% | -0.684% | 2.23% | 14.9% | -14.6% | 2.16% | 12.8% | 2.16%
8 | CC1c2ncc(Cn3cncn3)n2CCN1C1CCOCC1 (configuration not stated) | -4.22% | -2.67% | -5.46% | -3.4% | -4.83% | -54.3% | 9.91% | 2.92% | 2.08% | -12.5% | -5.31%
9 | COc1c(CNC2CCN(c3ncccn3)CC2)c(C(C)C)nn1C | -4.79% | 10.5% | 4.83% | -4.46% | -6.26% | 7.55% | 2.79% | -4.77% | 6.4% | 16.1% | -4.31%
10 | CCN(CC1CN(CCc2ccccn2)CCO1)c1cccnn1 (configuration not stated) | -2.15% | 0% | -5.23% | -0.0186% | 4.77% | 3.12% | 14.7% | -14.7% | 0.546% | 1.24% | 2.6%
11 | O=C(Cc1cccs1)NC1CCN(c2cccc(F)c2)CC1 | -3.15% | 16.4% | 6.31% | 18.6% | 2.74% | 7.27% | 9.05% | -1.55% | 5.38% | 15% | 1.6%
12 | CNc1nc(CNC(=O)Nc2cccc(F)c2)cs1 | -4.85% | 8.11% | -3.94% | 12.7% | -1.39% | -4.99% | 1.62% | 1.99% | 5.94% | 6.1% | 8.34%
13 | Fc1ccc(CN2CCC(c3n[nH]c4nccnc34)CC2)cc1F | -3.35% | 9.46% | 4.38% | -4.91% | 0.593% | -1.16% | 19.8% | 7.61% | 1.07% | 6.49% | -18.1%
14 | COc1ccc(S(=O)(=O)N2CCCC3(CCCN3S(C)(=O)=O)C2)cc1 (configuration not stated) | -2.95% | 10.8% | -2.61% | -2.37% | -8.31% | -2.73% | 12.3% | 7.81% | 0% | 8.64% | -3.67%
15 | Cc1ccc(C)c(OC2CCN(C(=O)c3ccc(O)nc3)CC2)c1 | -1.92% | 15.8% | -2.4% | 7.02% | 3.76% | 0.383% | 17.5% | 10.8% | 8.33% | 21.9% | -11.2%
16 | CN(C)CC(=O)N1CCOCC2(C1)CN(c1ccccc1)C(=O)CO2 (configuration not stated) | 1.58% | 8% | 11.2% | -1.53% | -4.05% | -56.8% | 3.08% | -9.58% | 5.21% | -22.5% | -7.95%
17 | CC(=O)N1CCCN(C(=O)c2ccn(-c3cccc(Cl)c3)n2)CC1 | -2.55% | 15.6% | -0.208% | -4.72% | -4.31% | -1.42% | 12.8% | 10.3% | 5.83% | 14.6% | -6%
18 | O=C(NCCOc1ccc(F)c(F)c1)NCc1ccncc1 | -1.97% | 5.41% | 0.439% | -1.88% | -2.32% | -2.86% | 11.2% | 14.5% | -0.529% | 4.88% | -2.73%
19 | Cc1nc(C)n(C2CCCN(C(=O)Cc3n[nH]c4ccccc34)C2)n1 (configuration not stated) | -5.17% | -2.6% | 5.72% | 7.39% | 1.69% | -7.47% | 4.56% | 5.91% | 5.83% | 14.6% | -7.79%
20 | Cc1noc(CN2CCC(c3ccnn3CCO)CC2)n1 | -3.55% | 12.7% | -1.18% | -2.56% | 8.59% | -0.76% | 8.76% | 4.82% | 6.4% | 16.5% | -6.79%
21 | COCCc1noc(CNC2CCCN(c3cccnn3)C2)n1 (configuration not stated) | -5.96% | -5.2% | -0.848% | -4.06% | -3.25% | 11% | 19.3% | 3.62% | 0% | -3.7% | 0.853%
22 | Cn1cc(CN2CC[C@@H]3O[C@H](C(=O)N4CCOCC4)C[C@@H]32)cn1 | 1.91% | -2.7% | 0.801% | -2.48% | -3.91% | 2.5% | -0.0845% | -20.5% | -46.5% | -3.66% | 4.62%

Reference: ChEMBL document CHEMBL3988442, “University of Dundee, Small-Polar-MMV Screening Library” (2021)
